Active and inactive are the calls of the source. The calls were made as follows: active = hit-call score of the fitted dose curve at least 0.9, where 1 is the maximum; inactive = score below 0.9.
What was measured:
Conditions in all cases: actives raise or lower the signal
[1] = CEETOX_H295R_11DCORT_noMTC: CeeTox H295R High-throughput Steroidogenesis Assay for 11-Deoxycortisol (11DCORT), maximum tolerated concentration (MTC) filtered results only (AID 2283911)
Procedure: CEETOX_H295R is a cell-based, multiplexed-readout assay that uses H295R, a human adrenal gland cell line, with measurements taken at 48 hours after chemical dosing in a 96-well plate.CEETOX_H295R_11DCORT_noMTC is one of 12 assay component(s) measured or calculated from the CEETOX_H295R assay (11 hormones and 1 viability assay). It is designed to make measurements of hormone induction, a form of inducible reporter, as detected with absorbance signals by HPLC-MS-MS technology. The concentrations for these components have not been pre-filtered for the maximum tolerated concentration (MTC) based on the MTT assay (_noMTC).Data from the assay component CEETOX_H295R_11DCORT_noMTC was analyzed into 1 assay endpoint. This assay endpoint, CEETOX_H295R_11DCORT_noMTC, was analyzed with bidirectional fitting relative to DMSO as the negative control and baseline of activity. […]
Cell culture and media preparation procedures were conducted in accordance with OECD Test No. 456 guidelines, with minor modifications. […] For steroid quantification, media samples were shipped to OpAns, LLC (Durham, NC) on dry ice, and samples were thawed to room temperature prior to liquid-liquid extraction. […] Steroid hormones were separated by HPLC, eluted using a reverse phase C18 gradient with electrospray positive ionization, followed by quantification by tandem mass spectrometry (MS/MS). Data were acquired on a MassHunter Workstation Acquisition version B03.01 (Agilent Technologies, Inc.) and processed using MassHunter Quantitative Analysis for QQQ. Accuracy was determined for each hormone analyte from 3 standards to determine upper and lower limits of quantification (ULOQ and LLOQ, respectively) using a 7-point standard curve. Precision and accuracy of the extraction and quantification methods were calculated as the percent relative standard deviation (%RSD) of the spiked standards and percent spiked standard recovered, respectively. […] Test medium was removed following chemical exposure, and cell viability was evaluated in the same wells by MTT. […]

[2] = CEETOX_H295R_OHPREG_noMTC: CeeTox H295R High-throughput Steroidogenesis Assay for OH-Pregnenolone (OHPREG), maximum tolerated concentration (MTC) filtered results only (AID 2283912)
In short: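 H295R; 10 uM forskolin 48 h pre-stim; test cpd in DMSO (0.1% final) 48 h; media MTBE-extracted, HPLC-MS/MS for OH-pregnenolone; bidirectional fit vs DMSO; no MTC (MTT) filtering.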

[3] = CEETOX_H295R_OHPROG_noMTC: CeeTox H295R High-throughput Steroidogenesis Assay for OH-Progesterone (OHPROG), maximum tolerated concentration (MTC) filtered results only (AID 2283914)
In short: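 Medium hormone measured by reverse-phase C18 HPLC with positive electrospray MS/MS after MTBE liquid-liquid extraction. Cells had 48 h forskolin (10 uM) prestimulation, then 48 h chemical dosing. Gain or loss of signal fitted relative to DMSO baseline.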

[4] = CEETOX_H295R_CORTISOL_noMTC: CeeTox H295R High-throughput Steroidogenesis Assay for Cortisol, maximum tolerated concentration (MTC) filtered results only (AID 2283916)
In short: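 H295R human adrenal cells prestimulated 48 h with 10 uM forskolin, then exposed 48 h to chemical in 0.1% DMSO; cortisol in medium quantified by HPLC-MS/MS; bidirectional fit vs DMSO baseline, concentrations not MTT-filtered for MTC.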

[5] = CEETOX_H295R_CORTIC_noMTC: CeeTox H295R High-throughput Steroidogenesis Assay for Corticosterone (CORTIC), maximum tolerated concentration (MTC) filtered results only (AID 2283917)
In short: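 Corticosterone secreted into the medium was measured by reverse-phase C18 HPLC with tandem MS after MTBE extraction. Cells (H295R) had 48 h forskolin (10 uM) stimulation before 48 h chemical exposure; gain or loss of signal was fitted relative to DMSO.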

[6] = CEETOX_H295R_DOC_noMTC: CeeTox H295R High-throughput Steroidogenesis Assay for DOC, maximum tolerated concentration (MTC) filtered results only (AID 2283918)
In short: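 H295R cells prestimulated 48 h with 10 uM forskolin, then exposed 48 h to chemical in 0.1% DMSO. 11-Deoxycorticosterone in medium measured by MTBE extraction and HPLC-MS/MS; bidirectional fit vs DMSO, no MTC filter.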

[7] = CEETOX_H295R_PROG_noMTC: CeeTox H295R High-throughput Steroidogenesis Assay for Progesterone (PROG), maximum tolerated concentration (MTC) filtered results only (AID 2283920)
In short: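 Readout: medium progesterone by MTBE extraction, reverse-phase C18 HPLC, ESI-positive MS/MS. Human H295R cells, 10 uM forskolin pretreatment 48 h, chemical 48 h in 0.1% DMSO. Gain or loss fitted against DMSO baseline.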

[8] = CEETOX_H295R_ANDR_noMTC: CeeTox H295R High-throughput Steroidogenesis Assay for Androstenedione (ANDR), maximum tolerated concentration (MTC) filtered results only (AID 2283915)
In short: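 Androstenedione secreted into medium was measured by LC-MS/MS after MTBE extraction. Human adrenal H295R cells received 10 uM forskolin for 48 h before 48 h chemical exposure (0.1% DMSO). Gain or loss fitted against DMSO, including concentrations above the MTT-derived MTC.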

[9] = CEETOX_H295R_ESTRADIOL_noMTC: CeeTox H295R High-throughput Steroidogenesis Assay for Estradiol, maximum tolerated concentration (MTC) filtered results only (AID 2283919)
In short: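 Readout: dansyl-derivatized estradiol quantified by LC-MS/MS in medium from H295R cells dosed 48 h (0.1% DMSO) following 48 h forskolin (10 uM) prestimulation. Gain or loss of signal fitted against DMSO; no MTC filtering applied.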

[10] = CEETOX_H295R_ESTRONE_noMTC: CeeTox H295R High-throughput Steroidogenesis Assay for Estrone, maximum tolerated concentration (MTC) filtered results only (AID 2283921)
In short: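 Estrone in spent medium, quantified by tandem MS following dansyl chloride derivatization, after 48 h chemical exposure (0.1% DMSO) of forskolin-prestimulated (10 uM, 48 h) H295R cells; concentrations not MTC-filtered, bidirectional fit against DMSO.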

Measured: outcome

CCCCCCOC(=O)c1ccccc1C(=O)OCCCCCC
inactive: [1] | [2] | [3] | [4] | [5] | [6]

Oc1c(Cl)c(Cl)c(Cl)c(Cl)c1Cl
inactive: [1] | [2] | [3] | [4] | [5] | [6] | [7]

O=C(O)C(F)(F)C(F)(F)C(F)(F)C(F)(F)C(F)(F)C(F)(F)C(F)(F)C(F)(F)C(F)(F)F
inactive: [1] | [2] | [3] | [4] | [5] | [6] | [7]

CCCCCCCCOC(=O)c1ccccc1C(=O)OCCCCCCCC
inactive: [2] | [3] | [8] | [9] | [7] | [10]

Reference: PubChem BioAssay (EPA / NIEHS)
